Assay results taken from PubChem BioAssay (Tox21).
Several values for one entry are separate records, joined by “and”; a condition that tells them apart may be missing. Equal entries are not always repeated. Records with an inconclusive call do not appear. A call without a number means that no potency is given here. The source holds several records for some structures; these can differ, active in one and inactive in another. Activity calls are given as the source filed them. Unless noted, calls follow the shape of the dose curve; as a rule, active = well fitted curve in the direction sought with a large enough effect in the repeat runs; inconclusive = weak or mixed curves; inactive = no such curve, though single readings can be large; an effect the other way counts as inactive or inconclusive.

Key:
[1] = qHTS assay for small molecule agonists of the p53 signaling pathway (AID 651631; calls by dose curve; also: nearly all actives have a fitted effect of over 15% in size; also: potency is read from the fitted curve at half-maximal effect)
Outline: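 HCT-116 cells carrying a beta-lactamase reporter under p53 response elements were dosed with compound for 16 h at 37 °C. LiveBLAzer B/G FRET substrate was then added for 2 h at room temperature, and fluorescence intensity was read to detect pathway agonism.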

[2] = qHTS assay for small molecules that induce genotoxicity in human embryonic kidney cells expressing luciferase-tagged ATAD5 (AID 651632); also: nearly all actives have a fitted effect of over 15% in size; also: potency is read from the fitted curve at half-maximal effect
Outline: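 Luminescence read-out: after 16 hr compound exposure at 37C, ATAD5-luciferase HEK293T cells received Amplite, 30 min RT, then CCD imaging. A rise in signal marks genotoxic stress.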

[3] = qHTS assay for small molecule agonists of the p53 signaling pathway - cell viability (AID 651633; calls by dose curve; also: nearly all actives have a fitted effect of over 30% in size; also: potency is read from the fitted curve at half-maximal effect)
Outline: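 p53RE-bla cells, seeded at 4,000 per well and rested 5 h at 37 C/5% CO2, received compounds in DMSO for 16 h at 37 C. CellTiter-Glo was then added, and luminescence was read after 30 min at room temperature to gauge cytotoxicity.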

[4] = qHTS assay for small molecules that induce genotoxicity in human embryonic kidney cells expressing luciferase-tagged ATAD5 - cell viability (AID 651634; calls by dose curve; also: nearly all actives have a fitted effect of over 25% in size; also: potency is read from the fitted curve at half-maximal effect)
Outline: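 HEK293T ATAD5-luc cells, 2,000/well; compound 15.5 hr, 37C/5% CO2; CellTiter-Fluor 30 min, 37C; fluorescence read.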

[5] = qHTS assay for small molecule disruptors of the mitochondrial membrane potential - cell viability (AID 720634; calls by dose curve; also: nearly all actives have a fitted effect of over 20% in size; also: potency is read from the fitted curve at half-maximal effect)
Outline: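 Luminescence from CellTiter-Glo (ATP content) gave viability in HepG2 cells, read in the same wells as the MMP dye assay after 1 hr compound exposure at 37 C.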

[6] = qHTS assay for small molecule disruptors of the mitochondrial membrane potential (AID 720635); also: potency is read from the fitted curve at half-maximal effect
Outline: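 HepG2 cells (2,000/well) attached overnight at 37C, then took compound for 1 hr at 37C, 5% CO2. Mito-MPS dye was added for 30 min; fluorescence was read at 490/535 nm (monomers) and 540/590 nm (aggregates).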

[7] = qHTS assay to test for compound auto fluorescence at 590 nm (red) in HepG2 cells (AID 720674)
Outline: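 Rose Bengal sodium served as the red fluorophore standard. HepG2 monolayers (overnight attachment, MEM with 10% FBS) were exposed to test compounds for 1 hr at 37 C and read at Ex 540/Em 590 nm.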

[8] = qHTS assay to test for compound auto fluorescence at 535 nm (green) in HepG2 cells (AID 720675)
[9] = qHTS assay to test for compound auto fluorescence at 590 nm (red) in HEK293 cells (AID 720679)
Outline: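 Using HEK293 cells at 2,000 per well, the screen added 23 nL of each compound after cell attachment and incubated overnight (37C, 5% CO2). The plate reader then captured red-label fluorescence, Ex/Em 540/590nm.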

[10] = qHTS assay to test for compound auto fluorescence at 460 nm (blue) in HEK293 cells (AID 720678)
Outline: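 Measured: blue fluorescence (Ex 405/Em 460 nm) of compound-treated HEK293 cells, incubated overnight at 37C with 5% CO2 and scaled to triamterene equivalents.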

OCC(CO)N[C@H]1C[C@](O)(CO)[C@@H](O)[C@H](O)[C@H]1O
Potency [1]: inactive
Potency [2]: inactive
Potency [3]: inactive
Potency [4]: inactive
Potency [5]: inactive
Potency [6]: inactive
outcome [7]: inactive
Potency [8]: inactive
outcome [9]: inactive

Cc1cc(Cc2cc(C)cc(C(C)(C)C)c2O)c(O)c(C(C)(C)C)c1
Potency [1]: 30.6 µM (active)
Potency [2]: inactive
Potency [3]: 13.8 µM (active) and 17.2 µM (active)
Potency [4]: 61.4 µM (active) and 61.1 µM (active)
Potency [6]: 1.23 µM (active) and 1.09 µM (active)
outcome [7]: inactive
Potency [8]: inactive

COc1cc(C(=S)N2CCOCC2)ccc1O
Potency [1]: inactive
Potency [2]: inactive
Potency [3]: inactive
Potency [4]: inactive
Potency [5]: inactive
outcome [7]: inactive
Potency [8]: inactive
Potency [10]: inactive

OCCN1CCNCC1
Potency [1]: inactive
Potency [2]: inactive
Potency [3]: inactive
Potency [4]: inactive
Potency [5]: inactive
Potency [6]: inactive
outcome [7]: inactive
Potency [8]: inactive
Potency [10]: inactive
outcome [9]: inactive

Oc1c(Cl)cc(Cl)c(Cl)c1Cc1c(O)c(Cl)cc(Cl)c1Cl
Potency [1]: 13.3 µM (active) and 9.66 µM (active) and 54.5 µM (active)
Potency [2]: inactive
Potency [3]: 1.88 µM (active) and 68.4 µM (active) and 12.2 µM (active)
Potency [4]: 6.68 µM (active) and 2.72 µM (active) and 1.93 µM (active)
Potency [6]: 841 nM (active) and 484 nM (active) and 344 nM (active)
outcome [7]: inactive
Potency [8]: inactive
Potency [10]: inactive
outcome [9]: inactive

CCC(CO)(CO)COCC(CC)(CO)CO
Potency [1]: inactive
Potency [2]: inactive
Potency [3]: inactive
Potency [4]: inactive
Potency [5]: inactive
Potency [6]: inactive
outcome [7]: inactive
Potency [8]: inactive
outcome [9]: inactive

CCC[C@H](N[C@@H](C)C(=O)N1[C@H](C(=O)O)C[C@@H]2CCCC[C@@H]21)C(=O)OCC
Potency [1]: inactive
Potency [2]: inactive
Potency [3]: inactive
Potency [4]: inactive
Potency [5]: inactive
Potency [6]: inactive
outcome [7]: inactive
Potency [8]: inactive
outcome [9]: inactive

Cc1scc2c1N(C(=O)CN1CCN(C)CC1)c1ccccc1NC2=O
Potency [1]: inactive
Potency [2]: inactive
Potency [3]: inactive
Potency [4]: inactive
Potency [5]: inactive
outcome [7]: inactive
Potency [8]: inactive
Potency [10]: inactive

CC[C@@H](N)CO
Potency [1]: inactive
Potency [2]: inactive
Potency [3]: inactive
Potency [4]: inactive
Potency [5]: inactive
outcome [7]: inactive
Potency [8]: inactive

CCC(C)(C)C(=O)O[C@H]1C[C@@H](C)C=C2C=C[C@H](C)[C@H](CC[C@@H]3C[C@@H](O)CC(=O)O3)[C@H]21
Potency [2]: inactive
Potency [3]: inactive and 61.1 µM (active)
Potency [4]: inactive
outcome [7]: inactive
Potency [8]: inactive
Potency [10]: inactive

CC(=O)O[C@]1(C(C)=O)CC[C@H]2[C@@H]3C[C@H](C)C4=CC(=O)CC[C@]4(C)[C@H]3CC[C@@]21C
Potency [2]: inactive
Potency [3]: inactive
Potency [4]: inactive
Potency [5]: inactive
outcome [7]: inactive
Potency [8]: inactive
Potency [10]: inactive
outcome [9]: inactive

CCCCCCCCCCCCCCCCCl
Potency [2]: inactive
Potency [3]: inactive
Potency [4]: inactive
Potency [5]: inactive
fluorescence, relative to Rose Bengal [7]: -0.733% [at 18.6 µM] (inactive)
fluorescence, % of fluorescein control [8]: -0.021% [at 18.6 µM] (inactive)

O=C1NCC2(CCN(CCc3ccccc3)CC2)O1
Potency [2]: inactive
Potency [3]: inactive
Potency [4]: inactive
Potency [5]: inactive
outcome [7]: inactive
Potency [8]: inactive
Potency [10]: inactive
outcome [9]: inactive

CCCCCCCCCCCC[N+](C)(C)C
Potency [2]: inactive
Potency [4]: inactive
Potency [5]: inactive
Potency [6]: 61.1 µM (active)
outcome [7]: inactive
Potency [8]: inactive
Potency [10]: inactive

Cc1ccc(S(=O)(=O)Oc2ccc(N=Nc3ccc(-c4ccc(N=Nc5c(O)ccc6cc(S(=O)(=O)O)cc(S(=O)(=O)O)c56)c(C)c4)cc3C)cc2)cc1
Potency [3]: inactive
Potency [4]: 54.7 µM (active) and 20 µM (active)
Potency [5]: inactive
outcome [7]: inactive
Potency [8]: inactive
outcome [9]: inactive

Cc1ccc(-c2cc(C(F)(F)F)nn2-c2ccc(S(N)(=O)=O)cc2)cc1
Potency [2]: inactive
Potency [3]: 54.3 µM (active)
Potency [5]: 11.9 µM (active) and 12.1 µM (active) and 30.6 µM (active)
Potency [6]: 11.9 µM (active) and 7.66 µM (active) and 21.7 µM (active)
outcome [7]: inactive
Potency [8]: inactive
Potency [10]: inactive
outcome [9]: inactive

O=C1Nc2ccccc2C1(c1ccc(O)cc1)c1ccc(O)cc1
Potency [2]: inactive
Potency [4]: inactive
Potency [5]: inactive
Potency [6]: 13.7 µM (active)
outcome [7]: inactive
Potency [8]: inactive
Potency [10]: inactive
outcome [9]: inactive

COc1ccc(CCN2CCC(Nc3nc4ccccc4n3Cc3ccc(F)cc3)CC2)cc1
Potency [3]: 26.6 µM (active) and 11.1 µM (active)
Potency [4]: 26.6 µM (active) and 44.2 µM (active)
Potency [5]: 49.6 µM (active)
outcome [7]: inactive
Potency [8]: inactive
Potency [10]: inactive
outcome [9]: inactive

CN(C)c1ccc2nc3ccc(=[N+](C)C)cc-3sc2c1
Potency [2]: inactive
Potency [3]: 3.35 µM (active)
Potency [4]: 11.9 µM (active) and 2.94 µM (active) and 48.6 µM (active)
Potency [5]: 10.6 µM (active) and 23.4 µM (active) and 61.1 µM (active)
Potency [6]: 2.37 µM (active) and 830 nM (active) and 1.37 µM (active)
outcome [7]: inactive
Potency [8]: inactive
outcome [9]: inactive

CC(C)(C)c1ccc(O)c(C(C)(C)C)c1
Potency [2]: inactive
Potency [3]: 60.9 µM (active) and 48.6 µM (active)
Potency [5]: 24.2 µM (active)
Potency [6]: 2.72 µM (active) and 3.06 µM (active)
outcome [7]: inactive
Potency [8]: inactive
Potency [10]: inactive
outcome [9]: inactive

CCN(CC)C(=S)SSC(=S)N(CC)CC
Potency [2]: 11.9 µM (active) and 61.1 µM (active) and 13.7 µM (active)
Potency [5]: inactive
Potency [6]: 7.7 µM (active) and 7.02 µM (active)
outcome [7]: inactive
Potency [8]: inactive
Potency [10]: inactive

c1ccc2cc3c(ccc4ccccc43)cc2c1
Potency [2]: 68.8 µM (active)
Potency [3]: inactive
Potency [4]: inactive
outcome [7]: inactive
Potency [8]: inactive
Potency [10]: inactive
outcome [9]: inactive

COc1ccc(CCN(C)CCCC(C#N)(c2ccc(OC)c(OC)c2)C(C)C)cc1OC (configuration not stated)
Potency [2]: inactive
Potency [3]: inactive
Potency [4]: inactive
outcome [7]: inactive
Potency [8]: inactive
Potency [10]: inactive
outcome [9]: inactive

O=C1CC2(CCCC2)CC(=O)N1CCCCN1CCN(c2ncccn2)CC1
Potency [2]: inactive
Potency [4]: inactive
Potency [5]: inactive
Potency [6]: inactive and 30.6 µM (active)
outcome [7]: inactive
Potency [8]: inactive
Potency [10]: inactive
outcome [9]: inactive

CC(C)(C)c1cc(C(C)(C)C)c(O)c(C(C)(C)C)c1
Potency [2]: inactive
Potency [3]: 34.4 µM (active)
Potency [4]: inactive
Potency [5]: inactive
Potency [6]: 17.2 µM (active) and 27.3 µM (active)
outcome [7]: inactive
Potency [8]: inactive
outcome [9]: inactive
